Here are results for 40 compounds from ChEMBL document CHEMBL1157539, “Thousands of chemical starting points for antimalarial lead identification” (Nature, 2010).

Structures are written as SMILES.

In this assay the test system is Plasmodium falciparum. Put plainly: GSK_TCMDC: Inhibition of Plasmodium falciparum 3D7 in whole red blood cells, using parasite LDH activity as an index of growth. Test compounds present at 2uM. It counts as functional.
Turning to `CCCCNCc1ccc(-c2nc(CN(Cc3ccc(Cl)c(Cl)c3)S(=O)(=O)c3ccc(NC(C)=O)cc3)cs2)cc1.O=C(O)C(F)(F)F`, the Inhibition amounted to 96%.
The figure for `O=C(O)C(F)(F)F.c1cc(CN2CCCCC2)cc(-c2cccc(-c3nc4ccccc4[nH]3)c2)c1` is 100%; for `COc1ccc(CNC2CCN(C)CC2)cc1-c1ccc(S(=O)(=O)NCCc2ccccn2)s1.O=C(O)C(F)(F)F` it is 100%; for `CS(=O)(=O)Cc1ccc(Nc2ncc(Cl)c(Nc3cccnc3C(N)=O)n2)cc1.Cl` it is 97%.
The compound `O=C(O)C(F)(F)F.OCCN1CCN(Cc2ccc(-c3cccc(-c4nc5cc(C(F)(F)F)ccc5[nH]4)c3)cc2)CC1` returned an Inhibition of 99%.
Take `CCCN1CCc2c(sc3nc(SCC(=O)Nc4ccc(C)cc4)n(-c4ccc(C)cc4)c(=O)c23)C1`: the Inhibition was 92%.
Next, `COc1ccc2nccc([C@@H](O)CN3CCC(NC(=O)/C=C/c4cccc(C)c4)CC3)c2c1`: 84%; `Cc1cc(N2CCC(NS(=O)(=O)c3cccc4cccnc34)CC2)nc(Nc2cccc(C#N)c2)n1.O=C(O)C(F)(F)F`: 98%.
As for `Cc1nnc2c(NC(=O)NC(C)C)cc3cc(-c4ccc(CN5CCCCC5)cc4)ccc3n12`, the Inhibition is recorded as 87%.
The compound `Cc1cc(SC(C)(C)C)cc2c(Cl)c(C(N)=O)cnc12` yielded an Inhibition of 98%.
The figure for `COc1ccc(CNC(=O)C2Cc3ccccc3CN2Cc2ccc3ccccc3c2)cc1` (stereo not given) is 96%; for `CCn1cnc2c(N3CCCS3(=O)=O)cc(C(=O)N[C@@H](Cc3ccccc3)[C@H](O)CNC(C)(C)c3cccc(C(F)(F)F)c3)cc21` it is 99%.
Compound `CCOC(=O)NC1=NC(C)(C)N(OCCCOc2ccc(C)cc2C)C(NC(=O)OCC)=N1` registered an Inhibition of 95%.
Next, `CC(C)CN(c1nc(C(=O)NNC(=O)[C@H](CC2CC2)NC(=O)c2cc3cc(OCCN(C)C)ccc3o2)cs1)C1CC1`: 87%.
Next, `O=C(CCc1c[nH]cn1)Nc1ccc(-c2ccc(-c3nc4cc(F)ccc4[nH]3)cc2)cc1`: 99%; `CN1C(C)(C)CC(NC(=O)c2ccc(-c3nc4cc(Cl)ccc4[nH]3)cc2)CC1(C)C`: 99%; `O=C(NCCCCN1CCC2c3cccc(O)c3CCC21)c1ccc(-c2ccccc2)cc1` (stereo not given): 81%.
Regarding `Cc1[nH]c(C)c(-c2ccc(CCc3ccc(N)cc3)cc2)c(=O)c1Cl`, the Inhibition is listed as 97%.
`Clc1nc(Cl)c2c(ccn2Cc2ccccc2)n1` displayed an Inhibition of 100%.
The figure for `O=C(Nc1cc(F)cc(F)c1)N1CCOC(CCN2CCC3(CCc4ccccc43)CC2)(c2ccc(Cl)c(Cl)c2)C1` (stereo not given) is 100%.
The figure for `Clc1ccccc1/C=C/c1cncnc1Nc1ccc2[nH]c(Cc3ccccc3)nc2c1` is 96%.
The figure for `Br.CCCCCCCCn1c2c(c(=N)c3c1CCC3)CCC2` is 99%; for `O=C(/C=C/c1ccc(Cl)c(Cl)c1)NCCCCCN1CCC(NC(=O)Nc2ccc(OC(F)F)cc2)CC1` it is 100%; for `O=C(NC1CCN(Cc2ccc(Cl)cc2)CC1)c1cn(-c2ccccc2)nc1-c1cccnc1` it is 93%.
`O=C(Nc1ccc(-c2ccc(-c3nc4cc(C(F)(F)F)ccc4[nH]3)s2)cc1)c1c[nH]cn1` had an Inhibition of 92%.
`Cc1cc(N[C@@H](CC(C)C)C(=O)NCCc2ccccc2)nc(NCc2ccccc2C)n1.O=C(O)C(F)(F)F` displayed an Inhibition of 93%.
Next, `COc1cc(NCCCCCNc2cc(Cl)nc3ccccc23)nc2ccccc12`: 100%.
With `O=C(NCc1cccc(OC(F)(F)F)c1)c1cnc2c(c1)nc(-c1c[nH]c(-c3ccccc3)n1)n2CCc1c[nH]cn1`, the Inhibition came out at 99%.
The figure for `O=C(Cc1cccc(O)c1)Nc1ccc(-c2cccc(-c3nc4cc(C(F)(F)F)ccc4[nH]3)c2)cc1` is 86%; for `COc1cccc(C(=O)Nc2nc3c(s2)CCN(Cc2ccccc2N2CCNCC2)CC3)c1.O=C(O)C(F)(F)F` it is 89%.
The compound `COc1cc(CNCCCNc2cc(=O)c3ccccc3[nH]2)c2c(c1)C(C)CN2C(=O)OC(C)(C)C` (stereo not given) showed an Inhibition of 96%.
`CCN(CC)c1ccc(NC(=S)NC2CCN(CCCCCNC(=O)/C=C/c3ccc(Cl)c(Cl)c3)CC2)cc1` registered an Inhibition of 100%.
As to `COc1ccc(CCN(C)CCCN2CCC(NC(=O)c3cccc4c(=O)c5ccccc5[nH]c34)CC2)cc1OC.O=C(O)C(=O)O`, the Inhibition is listed as 99%.
For `COc1ccc(-c2ccc(NC(=O)c3cccc(Cl)c3)cc2)cc1CN(C)CCO.O=C(O)C(F)(F)F`, the Inhibition is given as 89%.
The figure for `CC(=O)Nc1cccc(NC(=O)CSc2ccc(-c3nc4ccccc4[nH]3)cn2)c1` is 97%; for `COc1cccc(CN2CCCN(Cc3cccc(NC(=O)c4cc5ccccc5s4)c3)CC2)c1.O=C(O)C(F)(F)F` it is 89%.
Next, `CCCCc1ccc(NC(=O)Nc2cccc(CCNCc3ccccc3)c2)cc1.O=C(O)C(F)(F)F`: 94%; `Br.COc1ccc(OC)c2c1CCN(C)C2Cc1cccc2ccccc12` (stereo not given): 91%.
In turn, `CCN(CC)CCN(Cc1ccc(-c2ccc(Cl)s2)cc1)C(=O)Cn1c(CCc2cccc(F)c2F)nc(=O)c2ccccc21.O=C(O)C(O)C(O)C(=O)O` had an Inhibition of 96%.
The figure for `O=C(O)C(F)(F)F.OCCN1CCN(Cc2cccc(-c3cccc(-c4nc5cc(F)ccc5[nH]4)c3)c2)CC1` is 100%.
